PubChem BioAssay (EPA / NIEHS)
Records with an inconclusive call do not appear. The source made the active and inactive calls. Rule for the calls, unless noted: active = hit-call score of the fitted dose curve at least 0.9, where 1 is the maximum; inconclusive = response in the unintended direction; inactive = score below 0.9.

Read-out: Cytochrome P450 (CYP24A1_1), CYP24A1 (gene 1591)
Assay: LTEA_HepaRG_CYP24A1_1: Life Technologies and Expression Analysis (LTEA) Assay for Cytochrome P450 (CYP24A1_1) using HepaRG (AID 2283671; active = hit-call score of the fitted dose curve at least 0.9, where 1 is the maximum; inactive = score below 0.9)
Settings: mRNA level, 48 h; actives raise or lower the signal
Outline: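 Differentiated human HepaRG cells were exposed in duplicate for 48 h in serum-free induction medium to eight concentrations (top 100 uM, half-log steps, 0.5% DMSO). CYP24A1 mRNA was quantified by TaqMan qRT-PCR, normalized to ACTB, GAPDH and POLR2A, and fitted bidirectionally versus DMSO.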

Row | Compound | outcome
1 | CC1(C(=O)Nc2ccc(O)c(Cl)c2Cl)CCCCC1 | inactive
2 | CNC(=O)Oc1cccc2c1OC(C)(C)O2 | inactive
3 | CCc1cccc(CC)c1N(COC)C(=O)CCl | inactive
4 | CCOP(=S)(OCC)Oc1ccc2c(C)c(Cl)c(=O)oc2c1 | inactive

Read-out: glucuronosyltransferase (UGT1A1), UGT1A1 (gene 54658)
Assay: CLD_UGT1A1_6hr: CellzDirect (CLD) Gene Expression Assay for glucuronosyltransferase (UGT1A1) at 6 hours (AID 2283672)
Settings: not given
Outline: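 UGT1A1 mRNA induction, read by quantitative nuclease protection assay, 6 h after dosing primary human hepatocytes (two donors, 0.2% DMSO vehicle). Gain of signal fitted relative to vehicle.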

Row | Compound | outcome
5 | FC(F)C(F)(F)OCC(Cn1cncn1)c1ccc(Cl)cc1Cl (stereo not drawn) | inactive
6 | CCc1cnc(C2=NC(C)(C(C)C)C(=O)N2)c(C(=O)O)c1 (stereo not drawn) | inactive
7 | CC1(C(=O)Nc2ccc(O)c(Cl)c2Cl)CCCCC1 | inactive
8 | CCNc1nc(Cl)nc(NC(C)(C)C#N)n1 | inactive
9 | COP(=O)(OC)C(O)C(Cl)(Cl)Cl (stereo not drawn) | inactive
10 | CCOP(=O)(SC(C)CC)N1CCSC1=O (stereo not drawn) | inactive
11 | COc1ccc(C(=CC(=O)N2CCOCC2)c2ccc(Cl)cc2)cc1OC | inactive
12 | CN(C)C(=O)Nc1cccc(C(F)(F)F)c1 | inactive
13 | C#CC(C)(C)NC(=O)c1cc(Cl)cc(Cl)c1 | inactive
14 | COc1cccc(C(=O)NN(C(=O)c2cc(C)cc(C)c2)C(C)(C)C)c1C | inactive
15 | O=C(O)c1cc(Oc2ccc(C(F)(F)F)cc2Cl)ccc1[N+](=O)[O-] | inactive
16 | CNC(=O)ON=C(SC)C(=O)N(C)C | inactive
17 | Nc1nc(N)nc(NC2CC2)n1 | inactive
18 | CC(=NC#N)N(C)Cc1ccc(Cl)nc1 | inactive
19 | COP(=O)(OC)OC(Br)C(Cl)(Cl)Br (stereo not drawn) | inactive
20 | CC(C)[C@H](C(=O)O[C@H](C#N)c1cccc(Oc2ccccc2)c1)c1ccc(Cl)cc1 | inactive
21 | CNc1cnn(-c2cccc(C(F)(F)F)c2)c(=O)c1Cl | inactive

Row | Compound | outcome
22 | CCCCSP(=O)(SCCCC)SCCCC | inactive
23 | CNC(=O)Oc1cccc2c1OC(C)(C)O2 | inactive
24 | CCCCOC(=O)c1ccccc1C(=O)O | inactive
25 | CCOC(=O)COc1cc(-c2nn(C)c(OC(F)F)c2Cl)c(F)cc1Cl | inactive
26 | CN1COCN(Cc2cnc(Cl)s2)C1=N[N+](=O)[O-] | inactive
27 | CN(C)NC(=O)CCC(=O)O | inactive
28 | CNC(=O)ON=C(C)SC | inactive
29 | CCOP(=S)(OCC)SCCSCC | inactive
30 | Cc1cc(C2CC2)nc(Nc2ccccc2)n1 | inactive
31 | COc1cc(OC)nc(Sc2cccc(Cl)c2C(=O)O)n1 | inactive
32 | C=C(C)[C@H]1Cc2c(ccc3c2O[C@@H]2COc4cc(OC)c(OC)cc4[C@@H]2C3=O)O1 | inactive
33 | C[N+]1(C)CCCCC1 | inactive
34 | CCCOc1nn(C(=O)NS(=O)(=O)c2ccccc2C(=O)OC)c(=O)n1C | inactive
35 | CCc1cccc(CC)c1N(COC)C(=O)CCl | inactive
36 | CCOP(=S)(OCC)Oc1ccc2c(C)c(Cl)c(=O)oc2c1 | inactive
37 | CON=C(C(=O)OC)c1ccccc1CON=C(C)c1cccc(C(F)(F)F)c1 | inactive

Read-out: xenobiotic metabolism (CYP1A1), CYP1A1 (gene 1543)
Assay: CLD_CYP1A1_24hr: CellzDirect (CLD) Gene Expression Assay for xenobiotic metabolism (CYP1A1) at 24 hours (AID 2283673);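 note: CYP1A1 mRNA level by quantitative nuclease protection with chemiluminescence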
Settings: not given
Outline: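 Transcript levels were read at 24 h by qNPA chemiluminescence in human liver primary cells. Cells got daily fresh dosing at multiple concentrations (vehicle 0.2% DMSO). Induction fitted upward against DMSO; phase-contrast cytotoxicity annotated.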

Row | Compound | AC50 | outcome
38 | FC(F)C(F)(F)OCC(Cn1cncn1)c1ccc(Cl)cc1Cl (stereo not drawn) | 5.2 µM (active) | 
39 | Nc1c(Cl)cc([N+](=O)[O-])cc1Cl | 9.35 µM (active) | 
40 | CCNc1nc(Cl)nc(NC(C)(C)C#N)n1 |  | inactive
41 | CCOP(=O)(SC(C)CC)N1CCSC1=O (stereo not drawn) |  | inactive
42 | COc1ccc(C(=CC(=O)N2CCOCC2)c2ccc(Cl)cc2)cc1OC |  | inactive
43 | CN(C)C(=O)Nc1cccc(C(F)(F)F)c1 | 2.41 µM (active) | 
44 | C#CC(C)(C)NC(=O)c1cc(Cl)cc(Cl)c1 |  | inactive
45 | COc1cccc(C(=O)NN(C(=O)c2cc(C)cc(C)c2)C(C)(C)C)c1C | 36.4 µM (active) | 
46 | Nc1nc(N)nc(NC2CC2)n1 |  | inactive
47 | COP(=O)(OC)OC(Br)C(Cl)(Cl)Br (stereo not drawn) |  | inactive
48 | CC(C)[C@H](C(=O)O[C@H](C#N)c1cccc(Oc2ccccc2)c1)c1ccc(Cl)cc1 |  | inactive
49 | CNc1cnn(-c2cccc(C(F)(F)F)c2)c(=O)c1Cl | 5.85 µM (active) | 
50 | CCCCSP(=O)(SCCCC)SCCCC | 4.53 µM (active) | 
51 | O=[N+]([O-])c1cc(C(F)(F)F)c(Cl)c([N+](=O)[O-])c1Nc1ncc(C(F)(F)F)cc1Cl | 0.485 µM (active) | 
52 | CCOC(=O)COc1cc(-c2nn(C)c(OC(F)F)c2Cl)c(F)cc1Cl |  | inactive
53 | CN1COCN(Cc2cnc(Cl)s2)C1=N[N+](=O)[O-] |  | inactive
54 | CNC(=O)ON=C(C)SC |  | inactive
55 | CCOP(=S)(OCC)SCCSCC | 2.7 µM (active) | 
56 | Cc1cc(C2CC2)nc(Nc2ccccc2)n1 | 29.9 µM (active) | 
57 | C=C(C)[C@H]1Cc2c(ccc3c2O[C@@H]2COc4cc(OC)c(OC)cc4[C@@H]2C3=O)O1 | 3.38 µM (active) | 
58 | CCCOc1nn(C(=O)NS(=O)(=O)c2ccccc2C(=O)OC)c(=O)n1C |  | inactive
59 | CCc1cccc(CC)c1N(COC)C(=O)CCl | 3.06 µM (active) | 
60 | CCOP(=S)(OCC)Oc1ccc2c(C)c(Cl)c(=O)oc2c1 | 1.89 µM (active) | 
61 | CON=C(C(=O)OC)c1ccccc1CON=C(C)c1cccc(C(F)(F)F)c1 |  | inactive

Read-out: ABC Transporter (ABCB11), ABCB11 (gene 8647)
Assay: CLD_ABCB11_6hr: CellzDirect (CLD) Gene Expression Assay for ABC Transporter (ABCB11) at 6 hours (AID 2283675);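 note: hits raise ABCB11 mRNA level so AC50 marks induction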
Settings: not given
Outline: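 Read-out was ABCB11 mRNA gain of signal by quantitative nuclease protection assay, relative to 0.2% DMSO vehicle, 6 h post-dose. Cells were primary human hepatocytes from two donors, treated across multiple concentrations; phase-contrast cytotoxicity noted yes/no.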

Row | Compound | outcome
62 | CCc1cnc(C2=NC(C)(C(C)C)C(=O)N2)c(C(=O)O)c1 (stereo not drawn) | inactive
63 | CC1(C(=O)Nc2ccc(O)c(Cl)c2Cl)CCCCC1 | inactive
64 | Nc1c(Cl)cc([N+](=O)[O-])cc1Cl | inactive
65 | CCNc1nc(Cl)nc(NC(C)(C)C#N)n1 | inactive
66 | COP(=O)(OC)C(O)C(Cl)(Cl)Cl (stereo not drawn) | inactive
67 | CCOP(=O)(SC(C)CC)N1CCSC1=O (stereo not drawn) | inactive
68 | COc1cccc(C(=O)NN(C(=O)c2cc(C)cc(C)c2)C(C)(C)C)c1C | inactive
69 | O=C(O)c1cc(Oc2ccc(C(F)(F)F)cc2Cl)ccc1[N+](=O)[O-] | inactive
70 | Nc1nc(N)nc(NC2CC2)n1 | inactive
71 | COP(=O)(OC)OC(Br)C(Cl)(Cl)Br (stereo not drawn) | inactive
72 | CC(C)[C@H](C(=O)O[C@H](C#N)c1cccc(Oc2ccccc2)c1)c1ccc(Cl)cc1 | inactive
73 | CNc1cnn(-c2cccc(C(F)(F)F)c2)c(=O)c1Cl | inactive
74 | CCCCSP(=O)(SCCCC)SCCCC | inactive
75 | O=[N+]([O-])c1cc(C(F)(F)F)c(Cl)c([N+](=O)[O-])c1Nc1ncc(C(F)(F)F)cc1Cl | inactive
76 | CCCCOC(=O)c1ccccc1C(=O)O | inactive
77 | CCOC(=O)COc1cc(-c2nn(C)c(OC(F)F)c2Cl)c(F)cc1Cl | inactive
78 | CN1COCN(Cc2cnc(Cl)s2)C1=N[N+](=O)[O-] | inactive
79 | CN(C)NC(=O)CCC(=O)O | inactive
80 | CNC(=O)ON=C(C)SC | inactive
81 | CCOP(=S)(OCC)SCCSCC | inactive
82 | COc1cc(OC)nc(Sc2cccc(Cl)c2C(=O)O)n1 | inactive
83 | C=C(C)[C@H]1Cc2c(ccc3c2O[C@@H]2COc4cc(OC)c(OC)cc4[C@@H]2C3=O)O1 | inactive
84 | C[N+]1(C)CCCCC1 | inactive
85 | CCc1cccc(CC)c1N(COC)C(=O)CCl | inactive
86 | S=C1NCCN1 | inactive
87 | CCOP(=S)(OCC)Oc1ccc2c(C)c(Cl)c(=O)oc2c1 | inactive
88 | CON=C(C(=O)OC)c1ccccc1CON=C(C)c1cccc(C(F)(F)F)c1 | inactive
